Screens (PubChem BioAssay)
This is a sample that favours compounds with a hit; in the whole collection about 1.2% have one here.
RAD52 inh = RAD52 DNA annealing inhibitors, primary screen, biochemical, FRET, single point, set 2; recombinant RAD52 DNA annealing, FRET fluorescence; DNA repair protein RAD52 homolog (Homo sapiens), P43351; 0.46% of 360,000 active; AID 651710, 2012; inhibition, % at 18.7 µM;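 active means every replicate showing at least 50% inhibition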
NSD2 HMT inh = NSD2 histone methyltransferase inhibitors, primary screen, biochemical, AlphaScreen, single concentration, set 2. Histone-lysine N-methyltransferase NSD2 (Homo sapiens), O96028. AID 743445, 2014. 0.54% of 310,000 active. inhibition, % at 12.5 µM. NSD2 peptide methylation, 120 min; in the data active means inhibition above about 50%
Glyco luc inh = increase of ERlucT glycosylation luciferase signal, primary screen, N-linked glycosylation inhibitor project, D54 ERlucT cells, luminescence, set 2 | 0.23% of 360,000 active | D54 ERlucT glycosylation luciferase reporter, 24 h; percent of 100 nM tunicamycin response | reporter increase, % at 12.5 µM | AID 588692, 2011;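 active means mean luciferase reporter signal, scaled so untreated is 0 and the glycosylation-blocking control 100, at or above a set limit in every replicate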;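 further: luciferase carries N-glycosylation sites so blocking glycosylation raises the light; 0% = median of neutral control wells and 100% = median of 100 nM tunicamycin wells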
RAD54 inh = inhibitors of human RAD54 branch migration, primary screen, biochemical, fluorescence, single point; AID 602329, 2012; DNA repair and recombination protein RAD54-like (Homo sapiens), Q92698; inhibition, % at 10.4 µM; RAD54 Holliday junction branch migration, FAM/BHQ fluorescence; 0.14% of 360,000 active;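 active means mean normalized replicate activity at least 40 and at least half of replicates scoring 40 or more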;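 further: 0% = median of neutral control wells and 100% = median of positive control wells; inhibitors cause a drop in the FAM fluorescence signal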
Target sequence (Q92698 whole entry, looked up): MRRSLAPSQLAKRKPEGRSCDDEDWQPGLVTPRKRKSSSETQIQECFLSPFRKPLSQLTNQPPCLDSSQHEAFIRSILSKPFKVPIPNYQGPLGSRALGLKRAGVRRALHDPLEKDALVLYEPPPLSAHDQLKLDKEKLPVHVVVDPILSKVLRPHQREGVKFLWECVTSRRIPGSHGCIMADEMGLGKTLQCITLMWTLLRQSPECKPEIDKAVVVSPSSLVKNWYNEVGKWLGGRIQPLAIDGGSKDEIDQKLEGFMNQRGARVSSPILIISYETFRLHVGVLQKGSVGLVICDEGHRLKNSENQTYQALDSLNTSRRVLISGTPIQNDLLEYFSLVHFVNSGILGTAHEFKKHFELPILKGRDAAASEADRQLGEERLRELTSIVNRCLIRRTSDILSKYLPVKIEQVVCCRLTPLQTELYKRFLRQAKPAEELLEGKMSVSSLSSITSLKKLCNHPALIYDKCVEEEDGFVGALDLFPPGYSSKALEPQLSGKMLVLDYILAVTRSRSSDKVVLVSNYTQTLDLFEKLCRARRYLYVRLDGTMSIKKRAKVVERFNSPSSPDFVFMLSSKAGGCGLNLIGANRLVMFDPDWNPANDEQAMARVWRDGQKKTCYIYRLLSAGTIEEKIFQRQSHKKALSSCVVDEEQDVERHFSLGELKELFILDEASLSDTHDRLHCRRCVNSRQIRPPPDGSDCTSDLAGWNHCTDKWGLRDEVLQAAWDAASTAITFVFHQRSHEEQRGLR
CASP6 VEID inh = human caspase-6 inhibitors, primary screen, biochemical, VEID-R110 fluorescence, single point, set 2 | P55212 | purified caspase-6, Z-VEID-R110 cleavage fluorescence | inhibition, % at 12.5 µM | 0.53% of 350,000 active | AID 686996, 2013;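 active means mean inhibition across replicates at least about 35%, with every replicate also reaching that limit, limit read from the data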;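 further: 0% = median of neutral control wells and 100% = no fluorescence left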
RAD52 DNA ctr = DNA-binding compounds via dye displacement, dose response, artefact control for RAD52 inhibitor project, biochemical, fluorescence polarization, cherry-pick; AID 652128, 2013; Salmon sperm DNA/acridine orange FP displacement; AC50, µM; 8% of 1,000 active; shares compounds with RAD52 inh;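 active means fitted half-maximal concentration for signal loss at or below twice the highest dose tested, in every separate run, actives reach about 64 µM in these data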
An asterisk follows results filed as active; i = inactive; . = not tested or not shown; ! = a repeat was not active.

SMILES	RAD52 inh	NSD2 HMT inh	Glyco luc inh	RAD54 inh	CASP6 VEID inh	RAD52 DNA ctr
C[C@@H]1CCCCO[C@H](CN(C)C(=O)Nc2ccc3c(c2)OCO3)[C@@H](C)CN([C@@H](C)CO)C(=O)c2cc(NS(C)(=O)=O)ccc2O1	1	.	.	-8	1	.
C[C@@H]1CN([C@H](C)CO)C(=O)c2ccccc2-c2ccccc2CO[C@@H]1CN(C)S(=O)(=O)c1ccc(C#N)cc1	10	.	.	1	0	.
O=C(c1ccccc1NS(=O)(=O)c1ccccc1[N+](=O)[O-])N1CCOCC1	.	-2	3	5	.	.
COc1ccc2cc(CNCCOCCOCCNCc3ccc4cc(OC)ccc4c3)ccc2c1	64*	.	-15	.	-43	i
COc1ccc(C(=O)NC2CC(C)(C)NC(C)(C)C2)cc1S(=O)(=O)N1CCOCC1	98*	0	2	0	-2	i
Nc1ccc(Nc2ccncc2)cc1	69*	0	-3	31	-72	i
C[C@H]1CN([C@@H](C)CO)C(=O)c2cc(NC(=O)Nc3ccc4c(c3)OCO4)ccc2O[C@H]1CN(C)S(=O)(=O)c1ccccc1	-8	.	.	-4	-3	.
Oc1ccc(C[C@H]2CNC(=S)N2CC2CCCN2C[C@H](Cc2ccc(O)cc2)N2C[C@H](Cc3ccc(O)cc3)N(CC3CCCCC3)C2=S)cc1 (stereo not given in full)	55*	.	-3	-6	3	i
CCN(Cc1ccccc1)S(=O)(=O)c1ccc(C(=O)N(CCCN(C)C)c2nc3cc(OC)ccc3s2)cc1	59*	1	-7	.	-6	i
NC(N)=Nc1ccc(C=C2C=Cc3ccccc32)cc1	66*	36	-2	.	21	i
COc1ccc(CCNC(=O)C2CCN(C(=O)c3ccccc3)CC2)cc1	-5	-6	.	.	-1	.
COc1ccc(NC(=O)N(C)C[C@@H]2Oc3ccc(NS(=O)(=O)c4ccccc4)cc3CC(=O)N([C@H](C)CO)C[C@@H]2C)cc1	4	.	.	.	1	.
NC(=NCc1ccccc1)NN=Cc1ccnc2ccccc12	64*	20	2	.	-6	i
CCOC(=O)C1=CC[C@@H](c2ccc(OC)cc2)[C@@H]1C(=O)c1ccccc1	-15	.	.	2	9	.
Cc1ccc(S(=O)(=O)N(C)C[C@@H]2OCCCC[C@H](C)Oc3ccc(NC(=O)Nc4ccccc4)cc3C(=O)N([C@H](C)CO)C[C@H]2C)cc1	-15	.	.	2	0	.
CCOc1ccc(NC(=O)CSc2nnc(C3CC3)n2C)cc1	-2	-1	-1	.	-2	.
CCOC(=O)N1CCN(C(=S)Nc2ccc3nc(N4CCN(CC)CC4)cc(C)c3c2)CC1	54*	17	-4	37	-56	i
CCN1CCC[C@H]1CNC(=O)c1c(OC)ccc(Br)c1OC	2	.	4	-7	4	.
Cc1cccn2c(=O)c3cc(C(=O)NCC4CCCO4)c(=N)n(CC4CCCO4)c3nc12 (stereo not given)	17	29	11	21	3	.
O=C(O)c1[nH]c2ccccc2c1C(c1ccccc1)c1c(C(=O)O)[nH]c2ccccc12	-13	7	2	1	2	.
O=C(C[C@H]1CC[C@H]2[C@@H](COC[C@H](O)CN2S(=O)(=O)c2ccc(Cl)cc2)O1)N[C@@H]1CCN(Cc2ccccc2)C1	0	.	.	-6	-2	.
COc1ccc2c([N+](=O)[O-])c(N3CCOCC3)[nH]c2c1	-5	2	0	9	2	.
CC(C)C#Cc1ccc2c(c1)O[C@H](CN(C)C(=O)c1cccc(F)c1)[C@H](C)CN([C@H](C)CO)S2(=O)=O	8	.	.	-1	3	.
Cc1ccc(S(=O)(=O)N2CCN(C(=O)/C=C/c3ccco3)CC2)cc1	-28	-4	4	.	9	.
C[C@@H]1CN([C@@H](C)CO)C(=O)Cc2cc(NS(=O)(=O)c3cccs3)ccc2O[C@@H]1CN(C)Cc1ccc(Cl)c(Cl)c1	12	.	.	2	-2	.
SMILES	RAD52 inh	NSD2 HMT inh	Glyco luc inh	RAD54 inh	CASP6 VEID inh	RAD52 DNA ctr
COc1ccc(NC(=O)CSc2nc(N)c(C#N)cc2C#N)cc1	-40	4	1	.	-1	.
CC(=O)c1cccc(Nc2cc(C)nc3c(C)cccc23)c1	50*	-1	18	.	-5	i
CC1=CN2C(=N)/C(=C/c3ccco3)C(=O)N=C2S1	-14	19	-12	.	5	.
COc1cc(NS(C)(=O)=O)ccc1Nc1c2ccccc2nc2ccccc12	55*	.	-7	56*	10	i
Cc1cc(C)nc(NS(=O)(=O)c2ccc(NC(=O)Nc3ccccc3)cc2)n1	-4	36	1	.	2	.
CN1CCN(CCCNC(=O)c2ccc(/C=C3\Sc4ccccc4N(Cc4ccc(F)cc4)C3=O)cc2)CC1	92*	7	-8	7	-141	i
Cc1[nH][nH]c(=O)c1C(c1ccc(N(C)C)c(Br)c1)c1c(C)[nH][nH]c1=O	-4	.	3	.	0	.
O=c1ccn([C@@H]2O[C@H](CNCc3cccc4c3sc3ccccc34)[C@@H](O)[C@H]2O)c(=O)[nH]1	62*	.	2	8	3	i
c1ccc2c(c1)c1c(c3ccccc32)CN2CCCC2C1 (stereo not given)	103*	.	21	.	-3	25µM*
CCCNC(=O)N1CC2(C1)CN(C(=O)c1cccnc1)[C@H](CO)c1[nH]c3cc(OC)ccc3c12	-9	.	.	.	-1	.
CN(C)c1nc(N)c(C(=O)N=C(N)N)nc1Cl	88*	.	1	41	-2	i
COc1cccc(CNC(=O)C[C@@H]2C=C[C@@H](NC(=O)C3CCOCC3)[C@H](CO)O2)c1	2	.	.	8	0	.
COC(=O)C1=C(C)N(Cc2cccc(C(F)(F)F)c2)C(=NCc2cccc(C(F)(F)F)c2)NC1c1ccc(Cl)cc1 (stereo not given)	67*	.	.	.	0	i
CN1CCN(c2ccc(Cl)cc2NC(=O)CCN2C(=O)c3ccccc3C2=O)CC1	83*	-2	0	.	-125	i
NC(COCc1ccccc1)c1csc(Nc2ccc(C(=O)c3ccccc3)cc2)n1 (stereo not given)	58*	-4	-1	4	0	i
Cn1c(=O)c(C(=O)CN2CCN(S(=O)(=O)c3ccccc3)CC2)c(N)n(Cc2ccccc2)c1=O	.	0	-4	.	.	.
Nc1nc(SCc2ccccc2)c2ncn(C3OC(CO)C(O)C3O)c2n1 (stereo not given)	-6	-1	2	8	1	.
CCCCN(CC)CCNC(=O)CCC(=O)Nc1ccc2nc(N3CCN(C)CC3)cc(C)c2c1	81*	6	2	44	-27	i
